The text below walks through data of PubChem BioAssay.

Structures are written as SMILES. A number with no mark means an inactive call. For some of these results: Results with a measured potency or affinity are listed apart. Activity calls are given as the source filed them. Unless noted, how the calls were made is not given here.

The nature of assay [1]: antimalarial activity against Dd2 strain (AID 2302;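 active means growth inhibition above 50% at the single 2 µM test dose, taken to imply half-maximal potency below 2 µM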;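 further: 0% = DMSO untreated growth and 100% = chloroquine plus artemisinin killed control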). The note with it: P. falciparum Dd2 in RBCs, LDH growth readout, 72 h; at 2 µM; hits give high values.
A short description of assay [2]: HepG2 cytotoxicity, primary screen, cytotoxicity control for P. falciparum antimalarial project, cell-based, ATP luminescence (AID 2303;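 active means inhibition above 50%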;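 further: 0% = DMSO wells and 100% = digitonin-killed cells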). As to conditions: HepG2 viability, 24-48 h, at 10 µM, hits give high values.
For assay [3], the target named is L-lactate dehydrogenase (Plasmodium falciparum (isolate CDC / Honduras)) (UniProt Q27743). As to the kind of experiment: PfLDH activity inhibition – cell lysate, 3D7 strain, counter-screen for P. falciparum growth inhibition project (AID 2304).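 Further: 0% = vehicle and 100% = reference inhibitor.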 The note with it: P. falciparum 3D7 crude extract, LDH APAD/NBT absorbance; at 2 µM; hits give high values.
A short description of assay [4]: inhibition of 3D7 malaria parasite growth – strain 3D7 (AID 2306).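 Further: 0% = DMSO wells and 100% = chloroquine plus artemisinin control wells.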 The note with it: P. falciparum 3D7 erythrocytic growth, LDH absorbance, 72 h; at 2 µM; hits give high values.
Assay [5] deals with Calcium-dependent protein kinase 1 (Plasmodium falciparum (isolate 3D7)) (UniProt P62344). As to the kind of experiment: PfCDPK1 kinase inhibitors, biochemical, TCAMS library (AID 1159585; cut-off not given, nearly all actives have IC50 up to about 0.98 µM;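 further: inhibitors leave more ATP so luminescence rises with inhibition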). As to conditions: recombinant PfCDPK1, Kinase-Glo ATP depletion luminescence.
Assay [6] concerns the target Plasmodium falciparum protein kinase 6 (PK6, PF3D7_1337100) (UniProt Q8IDW1). As to the kind of experiment: PfPK6 kinase inhibitors, biochemical, TCAMS library (AID 1159586). As to conditions: recombinant PfPK6, Kinase-Glo ATP depletion luminescence.
Assay [7] deals with Protein kinase 7 (PK7), Plasmodium falciparum 3D7 (PF3D7_0213400) (UniProt Q7YTF7). As to the kind of experiment: inhibition of Plasmodium PK7 catalytic activity – biochemical, TCAMS antimalarial set, Kinase-Glo luminescence (AID 1159587). As to conditions: recombinant PfPK7, Kinase-Glo ATP depletion luminescence.
Assay [8] deals with Calcium-dependent protein kinase 4 (Plasmodium falciparum (isolate 3D7)) (UniProt Q8IBS5). As to the kind of experiment: PfCDPK4 kinase inhibitors, biochemical, TCAMS library (AID 1159588; cut-off not given, nearly all actives have IC50 up to about 0.91 µM). As to conditions: recombinant PfCDPK4, Kinase-Glo ATP depletion luminescence.
Chain of Calcium-dependent protein kinase 4 (Plasmodium falciparum (isolate 3D7)) (Q8IBS5 whole entry, looked up): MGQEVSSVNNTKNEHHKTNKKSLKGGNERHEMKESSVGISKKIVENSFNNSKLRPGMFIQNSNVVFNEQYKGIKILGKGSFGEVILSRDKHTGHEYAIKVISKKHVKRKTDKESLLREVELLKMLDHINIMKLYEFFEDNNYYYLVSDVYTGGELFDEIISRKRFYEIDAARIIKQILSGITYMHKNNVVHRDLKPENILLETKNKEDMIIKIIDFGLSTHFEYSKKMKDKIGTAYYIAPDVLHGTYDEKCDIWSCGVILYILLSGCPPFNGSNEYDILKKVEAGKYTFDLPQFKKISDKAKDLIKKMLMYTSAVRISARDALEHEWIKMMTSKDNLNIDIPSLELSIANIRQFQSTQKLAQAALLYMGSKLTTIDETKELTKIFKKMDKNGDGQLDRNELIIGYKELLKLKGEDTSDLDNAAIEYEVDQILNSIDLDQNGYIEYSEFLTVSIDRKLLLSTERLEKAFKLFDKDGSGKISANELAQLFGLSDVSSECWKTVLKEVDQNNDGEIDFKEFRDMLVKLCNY

Chain of Calcium-dependent protein kinase 1 (Plasmodium falciparum (isolate 3D7)) (P62344 whole entry, looked up): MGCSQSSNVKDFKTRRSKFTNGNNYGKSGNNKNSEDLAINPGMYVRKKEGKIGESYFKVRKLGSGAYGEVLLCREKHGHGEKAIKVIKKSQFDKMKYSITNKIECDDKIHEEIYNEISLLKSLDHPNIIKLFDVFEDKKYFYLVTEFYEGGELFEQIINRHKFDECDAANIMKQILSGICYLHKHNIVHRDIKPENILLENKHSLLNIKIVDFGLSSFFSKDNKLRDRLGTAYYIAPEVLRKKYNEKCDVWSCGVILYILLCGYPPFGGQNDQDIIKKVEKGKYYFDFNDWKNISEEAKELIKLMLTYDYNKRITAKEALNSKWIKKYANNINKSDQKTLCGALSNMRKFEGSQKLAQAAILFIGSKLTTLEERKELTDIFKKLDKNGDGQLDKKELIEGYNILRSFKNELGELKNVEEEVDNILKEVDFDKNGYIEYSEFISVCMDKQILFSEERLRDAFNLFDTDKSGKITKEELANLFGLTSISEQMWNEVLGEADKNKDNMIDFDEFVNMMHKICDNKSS
Chain of Plasmodium falciparum protein kinase 6 (PK6, PF3D7_1337100) (Q8IDW1 1-305): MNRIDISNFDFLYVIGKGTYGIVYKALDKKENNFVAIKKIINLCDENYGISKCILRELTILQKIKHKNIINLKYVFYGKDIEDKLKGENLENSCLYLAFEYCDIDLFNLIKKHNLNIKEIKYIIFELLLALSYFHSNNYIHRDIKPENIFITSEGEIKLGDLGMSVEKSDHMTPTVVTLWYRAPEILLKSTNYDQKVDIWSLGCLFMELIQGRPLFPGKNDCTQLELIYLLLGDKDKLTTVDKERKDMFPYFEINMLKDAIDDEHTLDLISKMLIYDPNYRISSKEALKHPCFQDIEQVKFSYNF
Chain of L-lactate dehydrogenase (Plasmodium falciparum (isolate CDC / Honduras)) (Q27743 whole entry, looked up): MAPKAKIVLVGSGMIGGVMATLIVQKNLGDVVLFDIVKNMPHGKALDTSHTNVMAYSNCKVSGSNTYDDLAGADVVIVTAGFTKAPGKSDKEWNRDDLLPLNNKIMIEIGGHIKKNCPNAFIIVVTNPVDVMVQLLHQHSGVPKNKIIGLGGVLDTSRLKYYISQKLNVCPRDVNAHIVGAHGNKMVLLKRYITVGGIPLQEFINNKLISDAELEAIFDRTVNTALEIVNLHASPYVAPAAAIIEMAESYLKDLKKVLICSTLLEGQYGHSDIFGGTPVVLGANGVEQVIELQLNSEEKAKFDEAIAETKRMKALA
Chain of Protein kinase 7 (PK7), Plasmodium falciparum 3D7 (PF3D7_0213400) (Q7YTF7 1-343): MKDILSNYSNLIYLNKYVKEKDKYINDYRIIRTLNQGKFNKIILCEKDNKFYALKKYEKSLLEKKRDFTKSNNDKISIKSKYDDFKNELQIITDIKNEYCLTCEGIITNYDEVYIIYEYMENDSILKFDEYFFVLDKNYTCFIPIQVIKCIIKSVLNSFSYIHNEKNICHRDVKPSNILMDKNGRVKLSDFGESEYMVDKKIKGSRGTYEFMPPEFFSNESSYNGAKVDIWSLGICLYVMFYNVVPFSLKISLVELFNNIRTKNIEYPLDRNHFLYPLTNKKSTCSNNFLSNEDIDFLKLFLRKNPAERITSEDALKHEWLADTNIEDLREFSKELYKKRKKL

Consider `Nc1nccc2ccc(-c3ccc4nccn4c3)cc12`, for which the growth inhibition in assay [1] is 100% (active); in assay [4], 101% (active). Besides, the values for the inhibition in assay [2] and in assay [3] were 15% and -2%, respectively. Also, the result in assay [5], in assay [6], in assay [7] and in assay [8] was inactive.

In the case of `Cc1ccc(N2C(N)=NC(N)=NC2(C)C)cc1Cl`, the growth inhibition in assay [1] is 77% (active); in assay [4], 90% (active). In addition, the inhibition in assay [2] was 66% (active); in assay [3], -4%. The outcome in assay [5], in assay [6], in assay [7] and in assay [8] was inactive.

On to `O=C(Nc1ccc(-c2csc(-c3nc4ccccc4[nH]3)c2)cc1)Nc1ccc(F)c(F)c1F`, for which the growth inhibition is 64% (active) in assay [1] and 100% (active) in assay [4]. For the same compound, the results for the inhibition in assay [2] and in assay [3] were 67% (active) and 2%, respectively. For the same compound, the result in assay [5], in assay [6], in assay [7] and in assay [8] was inactive.

`CCC(CC)n1c(C)cc2c3c(N)nc(N)nc3ccc21`: the growth inhibition in assay [1] and in assay [4] was 95% (active) in each case. Besides, the inhibition in assay [2] is 61% (active); in assay [3], 1%. Also, the outcome in assay [5], in assay [6], in assay [7] and in assay [8] was inactive.

In the case of `O=C(Nc1ccc(Cl)cc1)N1CCN(C2CCCCC2)CC1`, the growth inhibition is -6% in assay [1] and 93% (active) in assay [4]. The inhibition is 17% in assay [2] and -3% in assay [3]. The result in assay [5], in assay [6], in assay [7] and in assay [8] was inactive.

Turning to `CC(C)NCc1cccc(-c2ccc(NC(=O)c3ccc(C#N)cc3)cc2)c1`, the growth inhibition in assay [1] is 8%; in assay [4], 99% (active). The inhibition in assay [2] is 15%; in assay [3] it was 3%. In addition, the outcome in assay [5], in assay [6], in assay [7] and in assay [8] was inactive.

In the case of `OCC1CCN(Cc2cccc(C#Cc3cc4ncnc(Nc5ccc(OCc6cccc(F)c6)c(Cl)c5)c4s3)n2)CC1`, the growth inhibition in assay [1] was 95% (active); in assay [4] it was 99% (active). The inhibition was 41% in assay [2] and 1% in assay [3]. In addition, the result in assay [5], in assay [6], in assay [7] and in assay [8] was inactive.

`CCCCn1c(-c2ccco2)nc2c(c(=O)c3ccccc3n2C)c1=O`: the growth inhibition in assay [1] was 64% (active); in assay [4], 87% (active). The results for the inhibition in assay [2] and in assay [3] were 11% and -2%, respectively. Besides, the outcome in assay [5], in assay [6], in assay [7] and in assay [8] was inactive.

With `CC(=O)N[C@@H]1c2cc(C(C)=O)ccc2OC(C)(C)[C@@H]1O`, the growth inhibition was 3% in assay [1] and 97% (active) in assay [4]. The inhibition in assay [2] is 15%; in assay [3], -3%. The result in assay [5], in assay [6], in assay [7] and in assay [8] was inactive.

As to `NC1=NC(Cc2ccccc2)(c2ccncc2)C(=O)N1CCCc1ccccc1` (stereo not given), the growth inhibition in assay [1] was 1%; in assay [4], 86% (active). The inhibition is 1% in assay [2] and 3% in assay [3]. Also, the outcome in assay [5], in assay [6], in assay [7] and in assay [8] was inactive.

As for `CC1CCCC(NCc2c(O)ccc3ccccc23)C1` (stereo not given), the figures for the growth inhibition in assay [1] and in assay [4] were 25% and 93% (active), respectively. Moreover, the inhibition in assay [2] is 10%; in assay [3], 1%. The outcome in assay [5], in assay [6], in assay [7] and in assay [8] was inactive.

Turning to `COc1c(C2CCN(CCCCNC(=O)c3ccc(-c4ccc(C#N)cc4)nc3)CC2)ccc2c1CCCC2`, the growth inhibition in assay [1] is 67% (active); in assay [4] it was 95% (active). For the same compound, the inhibition was 54% (active) in assay [2] and -2% in assay [3]. Moreover, the outcome in assay [5], in assay [6], in assay [7] and in assay [8] was inactive.

On to `CN(CCO)Cc1ccc(-c2ccc(NS(=O)(=O)c3cccc4cccnc34)cc2)cc1`, for which the growth inhibition in assay [1] is 84% (active); in assay [4], 99% (active). For the same compound, the inhibition is 28% in assay [2] and -1% in assay [3]. Moreover, the outcome in assay [5], in assay [6], in assay [7] and in assay [8] was inactive.

Regarding `FC(F)(F)c1ccc(CSc2ccc3nnc(-c4ccccn4)n3n2)cc1`, the values for the growth inhibition in assay [1] and in assay [4] were 54% (active) and 95% (active), respectively. Further, the inhibition in assay [2] was -2%; in assay [3], -1%. Besides, the result in assay [5], in assay [6], in assay [7] and in assay [8] was inactive.

For the compound `CCC(C)CC(=O)Nc1ccc(OC)c(S(=O)(=O)N[C@@H]2CCN(C#N)C2)c1` (stereo not given in full), the growth inhibition is 77% (active) in assay [1] and 94% (active) in assay [4]. Also, the results for the inhibition in assay [2] and in assay [3] were 16% and 0%, respectively. In addition, the outcome in assay [5], in assay [6], in assay [7] and in assay [8] was inactive.

Turning to `O=C(Nc1ccc(CN2CCCCC2)cc1)c1ccc(COc2ccc([N+](=O)[O-])cc2)o1`, the growth inhibition in assay [1] is -3%; in assay [4], 86% (active). Moreover, the values for the inhibition in assay [2] and in assay [3] were 12% and -1%, respectively. Further, the outcome in assay [5], in assay [6], in assay [7] and in assay [8] was inactive.

Take `CCN(CCCN1CCCCC1)c1cc(C)nc(Nc2cc(Br)ccc2C)n1`: the growth inhibition in assay [1] was 39%; in assay [4] it was 98% (active). The inhibition in assay [2] is 32%; in assay [3] it was -7%. Also, the result in assay [5], in assay [6], in assay [7] and in assay [8] was inactive.

Turning to `Cc1ccc2c(=O)cc(CCc3cccc(F)c3F)n(CC(=O)N(Cc3ccc(-c4ccc(C(F)(F)F)cc4)cc3)C3CCN(C)CC3)c2n1`, the growth inhibition in assay [1] was 76% (active); in assay [4], 86% (active). The inhibition is 49% in assay [2] and 0% in assay [3]. Also, the result in assay [5], in assay [6], in assay [7] and in assay [8] was inactive.

As for `CCCCOP(=O)(COc1ccc(CCN(CC(O)COc2cccc3[nH]c4ccccc4c23)CC(O)COc2cccc3[nH]c4ccccc4c23)cc1)C1CCCCC1` (stereo not given), the growth inhibition in assay [1] was 92% (active); in assay [4] it was 89% (active). The inhibition in assay [2] was 7%; in assay [3] it was 4%. For the same compound, the result in assay [5], in assay [6], in assay [7] and in assay [8] was inactive.

As for `Cn1cncc1CNCc1ccc(-c2cccc(-c3nc4ccccc4[nH]3)c2)cc1`, the growth inhibition in assay [1] was 92% (active); in assay [4], 101% (active). Moreover, the inhibition in assay [2] is 19%; in assay [3], -1%. Also, the outcome in assay [5], in assay [6], in assay [7] and in assay [8] was inactive.
